{"source": "paper PMC5540273", "about": "(PLoS ONE, 2017);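 further: KINOMEscan kinase panel screen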", "data": [{"system": "DYRK1A", "details": "concentration: 1 μM, replicates: in singlicate; n = 1", "units": {"%Inh": "%"}, "values": [{"compound": "Cl.Cn1ccc(-c2cccc(Nc3ccnc4cc(-c5nccs5)ccc34)c2)n1", "note": "[GW525701]", "%Inh": 12}, {"compound": "Nc1nc(-c2ccccn2)c(-c2ccnc3ccccc23)s1", "note": "[GW548057]", "%Inh": 1}, {"compound": "CC(C)N1CCC(n2cnc(-c3ccc(F)cc3)c2-c2ccnc(N)n2)CC1", "note": "[SB-223132]", "%Inh": 0}, {"compound": "Fc1cccc(COc2ccc(Nc3ncnc4cc[nH]c34)cc2Cl)c1", "%Inh": 8}, {"compound": "Cc1cc(N2CCC(NS(=O)(=O)c3ccc(F)cc3)CC2)nc(Nc2cccc(C#N)c2)n1.O=C(O)C(F)(F)F", "note": "[GSK1653537]", "%Inh": 32}, {"compound": "C[C@H]1CC[C@@H](C(=O)Nc2ccccc2)CN1c1cc(-c2ccc3c(N)n[nH]c3c2)nc(N)n1", "note": "[GSK2283293]", "%Inh": 17}, {"compound": "CC(C)(C)c1ccc(-n2cnc3c(N)ncnc32)cc1", "note": "[SKF-97263]", "%Inh": 15}, {"compound": "Cc1ccc(NC(=O)c2cccc(C#N)c2)cc1-c1ccc(C(=O)Nc2ccncc2)cc1", "note": "[GSK1398463]", "%Inh": 31}, {"compound": "Fc1cccc(COc2ccc(Nc3ncnc4nn5ccccc5c34)cc2Cl)c1", "note": "[GW689066]", "%Inh": 8}, {"compound": "Cn1ccc2ncnc(Oc3ccc(NC(=O)Nc4cccnc4)c(Cl)c3)c21", "%Inh": 0}, {"compound": "COc1ccc(NC(=O)c2ccc(-c3cc(-c4nnc(C)o4)ccc3C)cc2)cc1", "note": "[GW595885]", "%Inh": 20}, {"compound": "CS(=O)(=O)CCNCc1ccc(-c2ccc3ncnc(Nc4ccc(OCc5ccccc5)c(Cl)c4)c3c2)o1.Cl", "note": "[GW574783]", "%Inh": 0}, {"compound": "CSc1ccc(NC2=C(c3ccccc3Cl)C(=O)NC2=O)cc1", "note": "[SB-342411]", "%Inh": 67}]}]}
